Screens (PubChem)
Sampled rows, rich in hits. Any-hit rate of the full collection: about 19%.
DT40 TDP1 CPT – DT40-hTDP1 cell growth loss with CPT; AID 686979; chicken DT40 Tdp1-/-;hTDP1 cells + 20 nM CPT, ATP luminescence, 48 h; Potency, µM (top dose mostly 46.2 µM), without a hit: at the highest dose activity change, negative = growth inhibition, actives largely listed as inhibitors; 12% of 420,000 active; further: potency means the concentration at half of the fitted maximal effect; on the % scale 0 is the no-effect control and ±100 the full control effect; nearly all actives have a fitted effect of over 55% in size
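Chicken DT40 Tdp1-/- cells stably complemented with human TDP1 were seeded at 400 cells/well in medium containing 20 nM camptothecin, exposed to pin-transferred compounds, and grown at 37 °C for at least 48 hr. Viability was read as ATP luminescence.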
IL1B secr inh – inflammasome signaling inhibition, IL-1 beta readout; THP-1 LPS/ATP IL-1B secretion, AlphaLISA, 16 h; stronger effect = lower value; 4.7% of 360,000 active; AID 743279; activity change, % at 57.5 µM; in the data active means activity change below about -50%; inconclusive means mostly about -30% to -49%; further: on the % scale 0 is the no-effect control and ±100 the full control effect
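Secreted IL-1B measured by AlphaLISA bead assay after 16 h compound exposure of THP-1 cells; compounds (final up to 57.5 uM) added 1 h before LPS (250 ng/mL) and ATP (1.25 mM) stimulation; lower signal means less secretion.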
TDP1 block – inhibitors of human tyrosyl-DNA phosphodiesterase TDP1 | Q9NUW8 | recombinant TDP1, AlphaScreen DNA substrate cleavage | Potency, µM (titrated, usually from 130 µM), inactives show top-dose activity change, negative = inhibition, most hits filed as inhibitors | 0.28% of 350,000 active; further: potency means the concentration at half of the fitted maximal effect; on the % scale 0 is the no-effect control and ±100 the full control effect; nearly all actives have a fitted effect of over 40% in size
Target sequence (Q9NUW8 whole entry, looked up): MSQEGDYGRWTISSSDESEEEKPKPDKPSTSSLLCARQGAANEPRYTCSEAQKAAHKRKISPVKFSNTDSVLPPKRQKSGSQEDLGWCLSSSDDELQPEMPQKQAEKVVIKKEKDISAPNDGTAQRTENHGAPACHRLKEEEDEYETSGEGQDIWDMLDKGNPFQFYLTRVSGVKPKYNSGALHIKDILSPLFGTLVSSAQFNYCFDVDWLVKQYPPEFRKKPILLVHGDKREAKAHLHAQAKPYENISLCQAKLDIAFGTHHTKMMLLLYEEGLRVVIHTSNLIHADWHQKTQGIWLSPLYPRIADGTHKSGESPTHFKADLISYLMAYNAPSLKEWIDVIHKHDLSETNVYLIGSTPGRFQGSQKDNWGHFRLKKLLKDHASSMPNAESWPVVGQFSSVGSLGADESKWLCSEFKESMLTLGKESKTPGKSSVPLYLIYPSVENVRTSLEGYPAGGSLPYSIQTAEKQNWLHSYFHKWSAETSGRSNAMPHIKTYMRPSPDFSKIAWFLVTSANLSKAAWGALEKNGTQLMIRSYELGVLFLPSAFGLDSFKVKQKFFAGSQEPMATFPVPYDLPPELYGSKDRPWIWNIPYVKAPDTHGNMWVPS
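Recombinant human Tdp1 (E. coli-expressed, 1 nM final) preincubated with compounds 15 min at room temperature, then 5'-biotin/3'-phosphotyrosine-FITC DNA substrate (15 nM final) added for 5 min. AlphaScreen beads (10 ug/ml final) added 10 min; cleavage lowers signal.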
TGFb SMAD3 inh – inhibitors of TGF-b signaling; 1.2% of 410,000 active; HepG2 CAGA-GFP TGF-b/SMAD3 reporter, GFP fluorescence, 18 h; TGF-beta stimulated, 500 pg/mL final; Potency, µM (highest dose often 46.1 µM), inactives show at the top dose activity, negative = inhibition, actives largely listed as inhibitors; AID 588855; further: potency means the concentration at half of the fitted maximal effect; on the % scale 0 is the no-effect control and ±100 the full control effect; nearly all actives have a fitted effect of over 65% in size
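HEPG2 CAGA-GFP, 1000 cells/well; 2 h settle, 37 C; cpd via pin tool; TGF-b 500 pg/mL final; 18 h, 37 C; GFP imaging ex488/em500-530; %Activity normalised to -TGF-b and +DMSO controls; CRC fit, curve class.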
TDP1 cell noCPT – qHTS for Inhibitors of human tyrosyl-DNA phosphodiesterase 1 (TDP1): qHTS in cells in absence of CPT | DT40 Tdp1-/- hTDP1 cells, no CPT, ATP luminescence, 48 h | Potency, µM (highest dose often 46.2 µM), without a hit: at the top dose activity change, negative = growth inhibition, hits mostly inhibitors | 15% of 420,000 active | AID 686978, 2013; further: potency means the concentration at half of the fitted maximal effect; on the % scale 0 is the no-effect control and ±100 the full control effect; nearly all actives have a fitted effect of over 55% in size
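A cellular qHTS used chicken DT40 cells lacking endogenous Tdp1 but carrying stably transfected human TDP1. Compounds were applied without camptothecin, and cell growth kinetics were judged by ATP-dependent luminescence after ≥48 hr.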
HepG2 tox – kills HepG2 cells in TGF-b inhibitor counter-screen; Potency, µM (top dose mostly 46.1 µM), inactives show at the highest dose activity change, negative = cytotoxicity, most hits filed as cytotoxic; HepG2 CAGA-GFP viability, ATP luminescence, 18 h; 0.76% of 410,000 active; further: potency means the concentration at half of the fitted maximal effect
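HepG2 CAGA-GFP cells (1000/well, DMEM with 1% FBS) received compound, then TGF-beta at 500 pg/mL final, and were incubated 18 hours at 37 degrees C. Viability was read by CellTiter-Glo luminescence. Media-only wells were set as complete cell-killing and DMSO as no toxicity.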
An asterisk follows results filed as active; u = inconclusive; x = no result given; [ ] = remark or other dose. Unless noted, the call rests on the fitted dose curve; in most records, active means well fitted curve in the direction sought with a large enough effect; inconclusive means small, poorly fitted or top-dose-only effect, or another doubt; inactive means no such curve, though single readings can be large; an effect the other way counts as inactive or inconclusive.

SMILES	DT40 TDP1 CPT	IL1B secr inh	TDP1 block	TGFb SMAD3 inh	TDP1 cell noCPT	HepG2 tox
CCN1C(=O)[C@H]2[C@H]3[C@H](O)[C@H](O)C/C(=N/O[C@@H](C)CN4CCCCc5nc(C)c(C)cc54)[C@@H]3CC[C@@H]2C1=O	x	x	6.9%[21 µM]	x	x	x
c1ccc(-c2nc(-c3ccccn3)nc(-c3ccccn3)n2)nc1	u	-14.0	11.2%	-27.0%	14.6µM*	-44.1%
Cc1ccc(CCNC(=O)CCCc2nnc3n(C)c(=O)c4sccc4n23)cc1	u	x	2.9%	-8.5%	u	-7.3%
O=C(COC(=O)c1cccc(-n2cnnn2)c1)c1ccc(F)c(F)c1	-2.0%	24.8	x	-2.6%	-0.9%	-14.2%
CCn1c(=NC(=O)c2ccc(S(=O)(=O)N3CCOCC3)cc2)sc2cccc(OC)c21	14.6µM*	-12.0	4.8%	-3.9%	13µM*	5.7%
Cc1ccc(-n2c(SCC(=O)Nc3ccc4c(c3)OCO4)nc3c([nH]c4ccccc43)c2=O)cc1	-1.3%	x	7.7%	-2.5%	u	3.2%
O=C(C[n+]1cccc2cccc(O)c21)c1ccc(F)cc1	7.08µM*	x	x	-26.9%	u	-47.7%
Cc1c(C(=O)NCC2COc3ccccc3O2)oc2ccc(S(=O)(=O)N3CCOCC3)cc12 (stereo not given)	u	-7.7	0.0%	-6.0%	u	-24.6%
CC(C)=NOCc1ccc(-c2cc(-c3ccccc3)no2)cc1	x	x	7.9%[21 µM]	x	x	x
COc1ccc2c(c1)C(=O)N(c1ccc(C)cc1C)C(=O)C2	13µM*	14.1	2.5%	8.3%	20.6µM*	-21.7%
COc1ccccc1CC(=O)Nc1nc(-c2ccc(F)c(F)c2)cs1	u	u	7.0%	u	u	-16.4%
O=C(CNS(=O)(=O)c1ccccc1)NCC(=O)OCc1ccc(Br)cc1	20.6µM*	8.0	2.7%	-0.8%	u	-10.1%
Cc1ccc(C)c(CN2C(=O)c3ccccc3S(=O)c3ccc(C(=O)NCc4ccco4)cc32)c1 (stereo not given)	u	x	10.4%	-10.3%	16.4µM*	-37.4%
COc1ccc(CCNC(=O)CS(=O)(=O)c2cn(CC(=O)N3CCCC3)c3ccccc23)cc1OC	-0.1%	10.2	2.3%	-1.2%	-3.5%	-15.4%
Cc1csc2nc(COc3ccc(NC(=O)COc4ccccc4F)cc3)cc(=O)n12	u	x	3.8%	-4.3%	14.6µM*	0.9%
CCOc1ccc(NC(=O)c2ccccc2O)cc1	-15.6%	-18.1	1.7%	18.8%	u	-24.4%
O=C(Nc1ccccc1Cl)N1CCN(c2ccc3nnc(-c4ccc(F)cc4)n3n2)CC1	18.4µM*	-24.7	2.0%	u	16.4µM*	4.1%
COc1ccccc1CCNC(=O)C1(c2cccs2)CCOCC1	u	x	7.8%	u	u	-9.3%
CC1(C(=O)NCCC#N)CCN1C(=O)c1ccccc1CCc1ccccc1 (stereo not given)	u	0.0	x	16.2%	-21.7%	-0.6%
CS(=O)(=O)N1CCC(C(=O)Nc2cccc(Br)c2)CC1	5.9%	-0.3	-12.5%	21.8%	1.3%	-0.5%
CCOC(=O)Nc1ccc2nc(-c3cscn3)[nH]c2c1	6.51µM*	4.5	x	0.4%	5.8µM*	-31.5%
C#CCCCO/N=C1/C[C@@H](O)[C@@H](O)[C@@H]2[C@@H]3C(=O)N(Cc4ccccc4)C(=O)[C@H]3CC[C@@H]12	x	x	11.1%[21 µM]	x	x	x
CCCCC/C=C\C/C=C\C/C=C\CCCCC(N)=O	x	x	6.9%	x	x	x
COc1ccc(S(=O)(=O)NCC2CCC(C(=O)O)CC2)cc1 (stereo not given)	4.7%	6.2	x	-9.1%	7.9%	6.5%
Fc1cccc(-c2nnn3c2nc(Cl)c2ccccc23)c1	2.59µM*	28.8	-1.2%	u	2.59µM*	4.7%
SMILES	DT40 TDP1 CPT	IL1B secr inh	TDP1 block	TGFb SMAD3 inh	TDP1 cell noCPT	HepG2 tox
COc1cccc(NC(=O)CN(C)C(C)C(=O)NC(C)c2ccc(Cl)cc2Cl)c1 (stereo not given)	u	-8.4	0.7%	5.1%	18.4µM*	-18.8%
C#CCNC(=O)C[C@@H]1C[C@@]2(C(=O)OC)CCCCC=C2N(Cc2cccc3ccccc23)C1=O	u	-0.7	x	x	u	x
O=C(NCC1COc2ccccc2O1)c1cccs1 (stereo not given)	u	-11.5	2.9%	-12.4%	-25.1%	-14.3%
COC(CNC(=O)Cn1nc(Cc2ccncc2)c2ccccc2c1=O)OC	2.8%	-7.6	x	-5.9%	-20.0%	-23.0%
CC1Cc2cc(S(=O)(=O)N3CCC(C(=O)N4CCN(c5ccccc5F)CC4)CC3)ccc2N1C(=O)C1CC1 (stereo not given)	u	-51.5*	1.7%	-23.2%	u	-20.0%
CCOc1ccccc1C(=O)Nc1ccccc1C(N)=O	-23.1%	-8.9	9.3%	-3.0%	-23.1%	2.3%
O=C(c1[nH]ncc1-c1cccc(Br)c1)C1CO1 (stereo not given)	1.64µM*	-96.2*	4.8%	u	1.84µM*	-12.9%
O=C(Nc1ccc(Br)cc1F)c1ncoc1-c1ccco1	-23.5%	x	-1.2%	-13.9%	-31.0%	-16.6%
CCCCCOc1ccc(/C=C/C(=O)Nc2sc3c(c2C(=O)OCC)CCC3)cc1OC	-5.4%	x	0.4%[12.3 µM]	u	u	-93.3%
Cc1nn(-c2ccc(N3CCCC3)nn2)c(C)c1CCC(=O)N1CCN(c2ccc(F)cc2)CC1	14.6µM*	x	9.7%	-6.6%	u	-17.2%
CCN(CC)CCNC(=O)c1ccc2c(c1NCCO)C(=O)c1ccccc1C2=O	16.4µM*	-53.3*	6.8%	1.26µM*	14.6µM*	1µM*
CC1c2ccccc2-c2ccccc2N1C (stereo not given)	-23.4%	-3.4	x	u	u	1.8%
O=C(CCCCCNC(=O)c1ccccc1)N/N=C/c1ccco1	-15.3%	11.8	39.8µM*	-2.6%	-18.5%	-0.8%
Cc1cc(=O)n2nc(N3CCCC(C(=O)NCc4ccccc4C)C3)sc2n1 (stereo not given)	-21.3%	-6.8	x	3.9%	-16.2%	-1.7%
Cc1cccc(Oc2nc(-c3ccccn3)nc3ccccc23)c1	1.16µM*	-99.2*	8.6%	u	1.03µM*	11.2µM*
O=C(CNCc1ccccc1)Nc1ccc(Oc2ccccc2)cc1	13.9%	-57.8*	-3.6%	0.2%	u	-0.9%
CCc1ccc(S(=O)(=O)c2nnn3c2nc(Nc2cc(OC)cc(OC)c2)c2cc(Cl)ccc23)cc1	u	x	0.0%	16.4%	2.0%	9.9%
COC(=O)c1c(N2C(=O)CC(Sc3ccccc3C(=O)O)C2=O)sc(C)c1C (stereo not given)	u	-7.7	-1.2%	-0.3%	u	3.6%
